Assay results as given in PubChem BioAssay AID1490 (National Center for Advancing Translational Sciences (NCATS), 2009).
Several values for one entry are separate records, joined by “and”; a condition that tells them apart may be missing. Identical values can stand only once. Screen size: about 310,000 compounds; about 11,000 (3.5%) were called active. Not shown: some 4% with an inconclusive outcome. The sample holds actives, similar compounds and a random draw of the others, so the mix is not that of the screen. A number with no mark means an inactive call. The call rests on the fitted dose curve; in most records, active means well fitted inhibition curve with a large enough effect; inconclusive means small, poorly fitted or top-dose-only effect, or another doubt; inactive means no such curve, though single readings can be large or run the other way.
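Further: the enzyme is Sfp with the accession as filed and its product quenches rhodamine fluorescence.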
Potency means the concentration at half of the fitted maximal effect.
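Wherever largest response in the series, negative = inhibition is given: 0% = enzyme reaction without inhibitor and -100% = no enzyme wells.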

These compounds were tested against 4'-phosphopantetheinyl transferase ffp (Bacillus subtilis) (UniProt Q9F4F7) (assay: qHTS Assay for Inhibitors of Bacillus subtilis Sfp phosphopantetheinyl transferase (PPTase)). Details: Biochemical Sfp PPTase activity.
Summary of the method: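 Buffer: 50 mM Hepes-Na pH 7.6, 10 mM MgCl2, 0.01% Nonidet P-40, 0.01% BSA. Enzyme 15 nM, pre-exposed to compound 15 min; substrates then added and fluorescence change tracked over 30 min.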
Work on `Cc1nc2ccc(S(=O)(=O)N(C)CC(=O)NC(C)c3ccccc3)cc2s1` (configuration not stated) yielded a largest response in the series, negative = inhibition of 10.4%. Compound `COC(=O)c1ccc2ccccc2c1OC1OC(CO)C(O)C(O)C1NC(C)=O` (configuration not stated) has a largest response in the series, negative = inhibition of 4.77%. In the case of `CCCCN=C1N/C(=C\c2ccco2)C(=O)N1c1ccccc1`, the Potency is reported as 56.2 µM (active). `COC(=O)Cn1c(O)c(N=NC(=O)OC)c2ccccc21` was tested, and the largest response in the series, negative = inhibition was 4.81%. With `CC(C)c1ccc(NC(=S)NNc2ccc(Cl)c(C(=O)O)c2)cc1` the largest response in the series, negative = inhibition was -24.2%. With `C=C1CCN(C(CC(C)C)C(=O)NCc2cc(OC)c(OC)c(OC)c2)S(=O)(=O)c2ccccc21` (configuration not stated) the largest response in the series, negative = inhibition was -15.6%. For `COc1cc(CN2CC(C)CC(C)C2)cc([N+](=O)[O-])c1O` (configuration not stated), the largest response in the series, negative = inhibition was -8.11%. `O=C(CNC(=O)C1COc2ccccc2O1)N/N=C/c1cc(Br)c(O)c(Br)c1` (configuration not stated) showed a largest response in the series, negative = inhibition of 1.24%. For `COc1cc(CN2CCC(C(N)=O)CC2)ccc1OCc1ccccc1`, the largest response in the series, negative = inhibition was -21.1%. For `CSc1ccccc1NC(=O)c1cc(Cl)sc1Cl`, the largest response in the series, negative = inhibition was 9.55%. Compound `CC(C)NC(=O)C(=O)N/N=C/c1ccco1` has a largest response in the series, negative = inhibition of 13%. `CCOC(=O)C1(Cc2cccc(OC)c2)CCN(Cc2csc(C(C)=O)c2)CC1` gave a largest response in the series, negative = inhibition of 5.75%. In the case of `COc1ccccc1CCNC(=O)C1CCN(C(=O)/C=C/c2ccccc2)CC1`, the largest response in the series, negative = inhibition is reported as -8.37%. For `CCn1c(-c2ccoc2C)n[nH]c1=S`, the largest response in the series, negative = inhibition was 11.6%. With `CCN(CC(=O)Nc1ccc(S(=O)(=O)N2CCCC2)cc1)CC(=O)Nc1cccc(OC)c1` the Potency was 79.4 µM (active). `O=C(CN1C(=O)COc2ccc(Cl)cc21)Nc1ccc(N2CCOCC2)cc1` was tested, and the largest response in the series, negative = inhibition was 9.73%. `CC(=O)c1cc(C#N)c(N2CCCCC2)nc1C` showed a largest response in the series, negative = inhibition of 10.1%. In the case of `CCC(C)NCC(=O)Nc1ccc([N+](=O)[O-])cc1C(=O)Nc1ccccc1F` (configuration not stated), the largest response in the series, negative = inhibition is reported as 8.61%. For `O=C(CSc1ncn[nH]1)Nc1nsc(-c2ccccc2)n1`, the largest response in the series, negative = inhibition was 9.26%. For `CSc1nnc(SCc2nc3sc(C(=O)O)c(C)c3c(=O)[nH]2)s1`, the Potency was 12.6 µM (active). `CNC(=O)C(=O)N/N=C/c1ccccn1` was tested, and the Potency was 79.4 µM (active). `OC(CNC1CCCC1)COc1ccc(F)cc1` (configuration not stated) showed a largest response in the series, negative = inhibition of 1.37%. With `COc1ccc(CNc2nc3c(c(=O)[nH]c(=O)n3C)n2Cc2ccccc2)cc1` the largest response in the series, negative = inhibition was 11.4%. `COc1cc(CN2CCN(Cc3ccc(C)cc3)CC2)c([N+](=O)[O-])cc1OC` was tested, and the Potency was 56.2 µM (active). `COc1ccc(NC(=O)CSc2nncc(=O)n2N)cc1OC` showed a largest response in the series, negative = inhibition of 9.26%. In the case of `CCN(CC)CCC(c1ccc2c(c1)OCO2)c1c(OC)cc(OC)c2c(-c3ccccc3)cc(=O)oc12` (configuration not stated), the largest response in the series, negative = inhibition is reported as -27% and -23.4%. Compound `CNS(=O)(=O)c1ccc(NC(=O)Nc2ccc3c(c2)OCO3)cc1` has a largest response in the series, negative = inhibition of -9.71%. `COC(=O)c1[nH]c2ccccc2c1NC(=O)CN1CCCc2ccccc21` was tested, and the Potency was 39.8 µM (active). Work on `CC(NCCc1ccc(S(N)(=O)=O)cc1)C(=O)NCc1ccccc1` (configuration not stated) yielded a largest response in the series, negative = inhibition of 4.54%. `CC(C)(C)NCC(O)COc1cccc2[nH]c(=O)[nH]c12` (configuration not stated) showed a largest response in the series, negative = inhibition of 6.07%. For `Cc1ccccc1-c1nnc(SCC(=O)NCc2ccc3c(c2)OCO3)n1C`, the largest response in the series, negative = inhibition was 4.47%. `O=C(c1cc(COc2cccc(C(F)(F)F)c2)on1)N1CCSCC1` showed a largest response in the series, negative = inhibition of -6.37%. `CC(C)[C@H](NC(=O)N1c2ccccc2NC(=O)[C@@H]1C(C)C)C(=O)N[C@H](C(=O)O)c1ccccc1` gave a largest response in the series, negative = inhibition of 21%. With `COc1ccc(C(=O)Nc2ccccc2C(=O)N2CCN(c3ccccc3)CC2)cc1` the largest response in the series, negative = inhibition was 5.69%. `Cc1ccc(CS(=O)(=O)c2ncc(Cl)c(C(=O)Nc3nnc(C)s3)n2)cc1` was tested, and the largest response in the series, negative = inhibition was -13.2%. Work on `O=C(O)CCCC(=O)N1N=C(c2ccco2)CC1c1ccco1` (configuration not stated) yielded a largest response in the series, negative = inhibition of 5.11%. In the case of `CC(=O)N1CCN(CC(=O)Nc2ccc(C)c(F)c2)CC1`, the largest response in the series, negative = inhibition is reported as -24.9%. Compound `COc1ccc(C2(C#N)CCC(C(=O)O)CC2)cc1OC1CCCC1` (configuration not stated) has a largest response in the series, negative = inhibition of 3.3%. For `CCOc1ccc(C(c2c(C)[nH][nH]c2=O)c2c(C)[nH][nH]c2=O)cc1OCC`, the largest response in the series, negative = inhibition was 2.34%. Work on `CCN(CC(=O)NCCCN1CCOCC1)S(=O)(=O)c1cc(Cl)ccc1Cl` yielded a largest response in the series, negative = inhibition of 9.56%. With `Cc1nnc(N/N=C/c2cccs2)[nH]c1=O` the Potency was 89.1 µM (active). Work on `CCO/C=C1\C(=O)N(c2ccc(OCC)cc2)C(=O)c2ccccc21` yielded a largest response in the series, negative = inhibition of 3.31%. In the case of `CCN1CCc2c(C#N)c(NCc3ccccc3)nc(NCCO)c2C1`, the largest response in the series, negative = inhibition is reported as -12.9%. With `O=C(O)CS/C(=C\c1ccc(F)cc1)c1nc2ccccc2s1` the largest response in the series, negative = inhibition was 27.3%. Compound `CCOc1ccc(S(=O)(=O)NCC2CCCO2)cc1` (configuration not stated) has a largest response in the series, negative = inhibition of 12.6%. `CCOc1ccccc1Nc1ccc2nonc2c1[N+](=O)[O-]` was tested, and the largest response in the series, negative = inhibition was 1.09%. In the case of `CC(Sc1nnnn1C1CCCCC1)C(=O)O` (configuration not stated), the largest response in the series, negative = inhibition is reported as 0.844%. In the case of `COc1ccc(CCNC(=O)c2c(C)nn(-c3ccccc3)c2Cl)cc1`, the largest response in the series, negative = inhibition is reported as 9.27%. Compound `COc1ccc(/C=N/Nc2ccccc2C(=O)O)cc1` has a largest response in the series, negative = inhibition of 11.5%. For `COC(=O)/C(=C\Nc1ccccc1)NC(=O)c1ccc(Cl)cc1Cl`, the Potency was 79.4 µM (active). With `Cc1ccc(N2C(=O)CC(Nc3cccc4ccccc34)C2=O)cc1` (configuration not stated) the largest response in the series, negative = inhibition was 3.72%. `CCCCCCC(O)(CCN1CCCCC1)c1ccccc1` (configuration not stated) was tested, and the largest response in the series, negative = inhibition was 9.61%. In the case of `COc1ccc(C(=O)OCC(=O)Nc2cccc(C(C)=O)c2)cc1OC`, the largest response in the series, negative = inhibition is reported as 11.4%. With `O=C(Nc1nnc(C2=COCCO2)o1)c1ccc([N+](=O)[O-])s1` the largest response in the series, negative = inhibition was 5.3%. With `FC(F)(F)C1CCCN(c2nsc3ccccc23)C1` (configuration not stated) the Potency was 15.8 µM (active). `c1ccc(-c2cc(-c3nnc4sc(-c5ccccn5)nn34)[nH]n2)cc1` was tested, and the largest response in the series, negative = inhibition was 0.622%. In the case of `O=C(N/N=C/c1ccc(O)c2ccccc12)c1cccnc1`, the largest response in the series, negative = inhibition is reported as 7.11%. For `O=C(COC(=O)C12CC3CC(CC(C3)C1)C2)NCc1ccco1`, the largest response in the series, negative = inhibition was -10.5%. For `CC(C)=C1SC(N2CCN(c3cccc(C)c3)CC2)=NC1=O`, the largest response in the series, negative = inhibition was -3.03%. `O=C(O)c1cc2c(cc1NC(=O)c1c(F)cccc1Cl)OCCCO2` was tested, and the largest response in the series, negative = inhibition was 14.9%. `Cc1cc(F)ccc1NC(=S)NCCc1ccccc1` gave a largest response in the series, negative = inhibition of 0.31%. `CC(=O)c1c(C)[nH]c(=S)c(C#N)c1-c1ccc(F)cc1` was tested, and the Potency was 44.7 µM (active). Work on `CC(=O)Nc1ccc(S(=O)(=O)N2N=NC3C2C2CC4C3(CN(C(=O)OC(C)(C)C)S4(=O)=O)O2)cc1` (configuration not stated) yielded a largest response in the series, negative = inhibition of 11.6%. `COC(=O)c1ccc(/C=N\n2c(C)nnc2C)cc1` gave a largest response in the series, negative = inhibition of 13.8%. `CCc1ccc(NC(=O)C(=O)NNC(=O)c2cccs2)cc1` was tested, and the largest response in the series, negative = inhibition was 6.91%. With `CCOC(=O)N1CCC(N2Cc3cccc(C(=O)Nc4ccc(S(=O)(=O)N(CC)CC)cc4)c3C2=O)CC1` the largest response in the series, negative = inhibition was -1.4%. `O=[N+]([O-])c1ccccc1NCc1ccc(Cl)cc1` gave a largest response in the series, negative = inhibition of -18.2%. Work on `Cc1c(Cl)cccc1NC(=O)NCCCN1CCCC1=O` yielded a largest response in the series, negative = inhibition of 4.97%. `Cc1ccc(C)c(SCc2nc3sc(C(=O)O)c(C)c3c(=O)[nH]2)c1` showed a largest response in the series, negative = inhibition of -17.2%. In the case of `N#Cc1nc(-c2ccc(OCc3ccccc3)cc2)oc1NCCCN1CCOCC1`, the Potency is reported as 44.7 µM (active). With `O=C(NCc1ccco1)/C(=C/c1ccco1)NC(=O)c1ccccc1` the largest response in the series, negative = inhibition was -7.6%. In the case of `Cc1ccc(OCc2n[nH]c(=S)n2-c2ccccc2)cc1`, the largest response in the series, negative = inhibition is reported as 5.12%. With `COc1cccc(/C(C)=N/Nc2ncc(Cl)cc2Cl)c1` the Potency was 56.2 µM (active). In the case of `Cc1nc2c(c(=O)n1Cc1ccco1)c1nc3ccccc3nc1n2Cc1ccccc1`, the Potency is reported as 8.91 µM (active). In the case of `COC(=O)c1ccc(CSc2ccc3nnc(-c4ccccc4)n3n2)o1`, the Potency is reported as 70.8 µM (active). Compound `O=C(CN1CCN(c2cccc(Cl)c2)CC1)Nc1ccc(S(=O)(=O)N2CCOCC2)cc1` has a largest response in the series, negative = inhibition of 13%. In the case of `Cc1ccc(CSCCNC(=O)CN(c2ccc(F)cc2)S(C)(=O)=O)cc1`, the largest response in the series, negative = inhibition is reported as 7.19%. Work on `CCNC(=O)N1CCCC(C(=O)c2ccc(-c3ccccc3)cc2)C1` (configuration not stated) yielded a largest response in the series, negative = inhibition of 4.19%. For `NS(=O)(=O)c1ccccc1NC(=O)c1c(O)c2ccccc2[nH]c1=O`, the largest response in the series, negative = inhibition was -6.41%. Work on `Cc1cccn2c(=O)c(C=O)c(Nc3ccc(S(N)(=O)=O)cc3)nc12` yielded a largest response in the series, negative = inhibition of 12.7%. `Cc1ccc(-c2ncc(Cl)cc2-c2ccc(S(C)(=O)=O)cc2)cn1` was tested, and the largest response in the series, negative = inhibition was 13.6%. Compound `COc1ccccc1NC(=O)CSc1nnc(C)n1CC1CCCO1` (configuration not stated) has a largest response in the series, negative = inhibition of 14.7%. With `CCCOc1ccc(Cn2c(O)cc(=O)[nH]c2=O)cc1` the Potency was 44.7 µM (active). For `C[C@@H](NC(=O)OC(C)(C)C)c1nnc(S(=O)(=O)Cc2ccccc2)o1`, the Potency was 22.4 µM (active). `COC(=O)c1ccccc1SC1CC(=O)N(c2cccc(C)c2)C1=O` (configuration not stated) was tested, and the largest response in the series, negative = inhibition was -19.3%. `CCOc1ccc(NC(=S)NC(=O)/C=C/c2ccc(OC)cc2)c([N+](=O)[O-])c1` was tested, and the Potency was 70.8 µM (active). For `CCOC(=O)c1c(-c2ccccc2)csc1NC(=S)NC(=O)c1ccccc1`, the largest response in the series, negative = inhibition was -3.92%. Work on `CCC(c1nnnn1Cc1ccco1)N(CCc1ccccc1)Cc1cc2ccc(OC)cc2[nH]c1=O` (configuration not stated) yielded a largest response in the series, negative = inhibition of -15.9%. Work on `Cn1c(=O)[nH]c(=O)c2c1nc(Br)n2CCCCSc1nc2ccccc2o1` yielded a largest response in the series, negative = inhibition of 3.31%. With `Cc1[nH][nH]c(=O)c1C(c1ccc(-c2ccc(Cl)cc2)o1)c1c(C)[nH][nH]c1=O` the Potency was 39.8 µM (active). In the case of `CC1CCN(c2ccc([N+](=O)[O-])cc2C(N)=O)CC1`, the largest response in the series, negative = inhibition is reported as 9.05%. Work on `CC(OC(=O)c1ccccc1N1C(=O)C2C3CCC(C3)C2C1=O)C(=O)c1ccccc1` (configuration not stated) yielded a largest response in the series, negative = inhibition of 11.3%.
